Screens from PubChem BioAssay.
esBAF inh: blocks esBAF chromatin remodeling in mouse ES cells; 2% of 350,000 active; reporter increase, % at 12.5 µM; Bmi1-luciferase knock-in reporter, 24 h; 100% = twice the neutral-well signal; AID 602393; in the data active means activation above about 40%; inconclusive means no clear call, values can overlap the other calls;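 further: 0% = median of the plate's neutral control wells and 100% = double that signal; a rise in the Bmi1 reporter signal indicates esBAF inhibition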
Glyco luc inh: blocks N-linked glycosylation in D54 reporter cells; 0.23% of 360,000 active; AID 588692; reporter increase, % at 12.5 µM; D54 ERlucT glycosylation luciferase reporter, 24 h; percent of 100 nM tunicamycin response;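 active means mean luciferase reporter signal, scaled so untreated is 0 and the glycosylation-blocking control 100, at or above a set limit in every replicate; inconclusive means mean reaches the limit but not every replicate does; inactive means mean below the limit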;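 further: luciferase carries N-glycosylation sites so blocking glycosylation raises the light; 0% = median of neutral control wells and 100% = median of 100 nM tunicamycin wells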
PfHsp90 set2: reduces growth (ATP signal) of yeast expressing P. falciparum Hsp90 | AID 504621 | S. cerevisiae expressing PfHsp90, BacTiter-Glo ATP, 48 h; yeast lacking PDR1 and PDR3 efflux regulators | 0.32% of 310,000 active | inhibition, % at 9.4 µM;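 active means every replicate shows inhibition above about 80%, whatever the replicate mean, limit read from the data; inconclusive means mean inhibition reaches the set limit but some replicate falls short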;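 further: 0% = DMSO neutral controls and 100% = 20 µM radicicol positive controls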
Wnt act: activates Wnt/beta-catenin signaling in a reporter cell assay. activator, plate reader. activation, % at 9.35 µM. 1.2% of 300,000 active. AID 743398; in the data active means activation above about 30%, passing the limit was not always enough; inconclusive means no clear call, values can overlap the other calls;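 further: 0% = neutral control wells and 100% = positive control wells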
MITF TRPM1 HTS: MITF TRPM1 promoter activation in melanoma cells | SK-MEL-5 TRPM1-promoter luciferase, 24 h; % of positive control, neutral wells = 0 | activation, % at 12.5 µM | 0.75% of 300,000 active | AID 588334;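 active means mean activation of at least 80% with every replicate also reaching 80%; inconclusive means mean reaches 80% but some replicate falls short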;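 further: 0% = neutral control wells and 100% = parthenolide positive control wells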
Vif imaging: inhibitors of HIV Vif | HEK293T cells, Vif self-association by quenched fluorescence, imaging, 24 h | 0.35% of 340,000 active | AID 602346 | inhibition, % at 7.49 µM; in the data active means inhibition above about 50%, passing the limit was not always enough; inconclusive means no clear call, values can overlap the other calls; inactive means below about 31%
* marks the source's active call; other numbers are inactive results; ? = inconclusive; . = no result shown; ! = a repeat was not active. Only some compounds are listed: those with a hit (about 3% of all), similar ones and a draw of the others.

SMILES	esBAF inh	Glyco luc inh	PfHsp90 set2	Wnt act	MITF TRPM1 HTS	Vif imaging
CCOc1cc(/C=N/NC(=O)N/N=C/c2ccc(O)c(OCC)c2)ccc1O	.	.	.	48.6*	.	.
CC1Cn2c(nc3c2c(=O)[nH]c(=O)n3C)O1 (stereo not given)	-6.8	2.2	-22.7	.	2.9	.
COc1ccc(CCNc2oc(-c3ccc(C)cc3)nc2C#N)cc1OC	4.8	-2.0	-5.4	-0.1	24.7	-5.9
COc1ccc(-c2cc(C(=O)Nc3ccccc3)on2)cc1	.	-3.3	-15.2	13.2	100.7*	6.6
COC(=O)Nc1c(-c2ccccc2)nc2ccccn12	2.9	1.0	.	.	-6.7	3.8
O=C(C[C@@H]1C=C[C@@H](NC(=O)c2ccccn2)[C@H](CO)O1)NCc1cc(F)cc(F)c1	2.7	.	.	.	.	.
O=C(NCCO)c1cc2c([nH]c3ccccc32)c(-c2ccccc2)n1	6.5	6.1	5.8	0.2	-2.4	-3.2
O=C(Nc1ccc(CN2CCOCC2)cc1)c1ccc2ccccc2c1	60.7*	-5.1	18.0	2.2	73.9	-11.2
O=C(COc1ccc2ccccc2c1)Nc1nc2ccccc2[nH]1	-8.0	0.4	-6.8	.	-0.7	24.5
C[C@H](CO)N1C[C@H](C)[C@@H](CN(C)S(=O)(=O)c2cccs2)Oc2c(NC(=O)Nc3ccc4c(c3)OCO4)cccc2C1=O	56.7*!	-1.0	-4.7	-0.6	9.0	33.0
O=C1NC(c2ccccn2)Nc2sc3c(c21)CCC3 (stereo not given)	66.1*	1.4	1.8	.	?	-2.7
COC(=O)c1sc(NC(=O)c2ccoc2C)nc1C	48.9*	5.3	.	9.8	.	-9.4
CC(=O)Nc1ccc(S(=O)(=O)NCCCN2CCOCC2)cc1	-3.7	-0.5	1.2	-2.0	9.5	11.4
Cc1ccc(SCc2nc(N)nc(Nc3ccccc3C)n2)cc1C	.	3.6	-73.1	-2.0	6.9	0.2
S=C(NCc1ccc(Cl)cc1)Nc1ccccc1Cl	.	-2.2	5.2	.	4.3	2.1
COc1ccc(CN(C)C[C@@H]2Oc3c(NS(=O)(=O)c4ccccc4)cccc3C(=O)N([C@H](C)CO)C[C@H]2C)cc1	-2.4	.	.	.	.	.
CC(C)OC(=O)/C(=C\c1ccc2c(c1)c1ccccc1n2C)NC(=O)c1ccccc1	75.7*	-3.4	-17.0	.	47.9	.
O=C(OCCOc1ccccc1)c1n[nH]c2ccccc12	?	-2.8	8.5	38.3*	106.0*	-2.3
COC(=O)C(C)N1C(=O)S/C(=C\c2cc(C)n(-c3ccccn3)c2C)C1=O (stereo not given)	-48.3	-13.1	-5.2	.	40.2	1.0
Cc1cc(C)nc(NS(=O)(=O)c2ccc(NC(=O)C(C)Oc3ccccc3F)cc2)n1 (stereo not given)	-5.7	-0.2	-15.2	1.1	1.2	-2.0
CC(CC(=O)O)NCC1COc2ccccc2O1 (stereo not given)	5.0	0.1	-11.9	3.9	-8.9	.
CC(C)C(=O)NC(C)C(c1cccs1)N1CCN(C)CC1 (stereo not given)	-0.5	0.0	-10.5	-4.3	-7.6	-2.0
COc1ccc(-c2cc(=O)c3c(O)cc(O)cc3o2)cc1	25.4	-9.2	-16.1	63.8*	112.4*	0.4
CCOC(=O)c1ccc2ncc(-c3ccccc3)nc2c1	.	-2.8	-115.5	11.9	110.8*	-4.6
S=C(N/N=C/c1ccc(Br)cc1)N1CCCCC1	49.6*	-3.6	13.1	-3.0	.	-2.7
SMILES	esBAF inh	Glyco luc inh	PfHsp90 set2	Wnt act	MITF TRPM1 HTS	Vif imaging
CC(=O)N(C)c1ccc(NC(=O)Nc2ccc(C)cc2)cc1	.	3.4	2.0	0.0	12.6	-5.0
CCOc1c(OC(C)=O)ccc(/C=C/c2ccc3cccc(OC(C)=O)c3n2)c1[N+](=O)[O-]	66.4*	8.6	-25.3	19.2	57.2	.
O=[N+]([O-])c1cccc(-c2nc(-c3ccccc3)no2)c1	73.4*	-2.8	-16.8	.	21.7	9.3
O=C(c1ccccc1)c1ccc2nc(-c3ccco3)c(-c3ccco3)nc2c1	39.5	1.4	3.7	36.4*	64.5	-3.6
C=CCn1c(=O)c(C(=O)Nc2ccc(C)cc2)c(O)c2ccccc21	67.3*	4.4	8.6	6.2	.	-3.5
Nc1nnc(SCC(=O)c2ccc3ccccc3c2)s1	52.4*	0.4	-6.6	.	.	9.8
CCCc1ccc(Oc2cn[nH]c2-c2ccc(O)c(C)c2O)cc1	-5.2	-7.5	141.6*	.	-6.8	-10.8
